Source: PubChem BioAssay
CF NFkB block: blocks PAF-induced NF-kB reporter in cystic fibrosis cells; 360,000 compounds, 0.86% hits; AID 588850; inhibition, % at 5 µM; KKLEB NF-kB-GFP reporter, GFP fluorescence overnight;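 active = at least 50% inhibition at 5 µM, scaled per plate between neutral and stimulator controls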;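 note: PAF is a Pseudomonas aeruginosa culture filtrate used as stimulus; plate controls were PAF-stimulated DMSO wells for no effect and unstimulated DMSO wells for full effect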
Shn3 3UTR inh: reduces Shn3 3'UTR luciferase signal in osteoblasts. Clone20 osteoblast Shn3 3'UTR firefly luciferase, 24 h. AID 588674. 360,000 compounds, 0.52% hits. inhibition, % at 12.5 µM;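 active = mean inhibition of at least 75% with every replicate also reaching 75%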;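 note: 0% = median of neutral control wells and 100% = pilot-screen positive control compound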
KKLEB tox: CF airway cell cytotoxicity counter-screen; KKLEB CF airway cells viability, ATPlite luminescence, overnight; stronger effect = lower value; cells stimulated with P. aeruginosa culture filtrate; activity change (cytotoxicity), % at 5 µM; 360,000 compounds, 0.36% hits;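 active = corrected activity change at or below -50% at 5 µM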
Peg3 prom inh: reduces Peg3 promoter-driven luciferase expression in HeLa; 360,000 compounds, 1.7% hits; AID 588405; inhibition, % at 20 µM; HeLa PEG-Prom luciferase reporter, luminescence, overnight;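 active = inhibition of at least 50% at 20 µM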
HIF-2a inh: blocks HIF-2a reporter activity; 786-0 RCC cells HIF-2a reporter, luciferase luminescence, overnight; inhibition, % at 18.8 µM; 360,000 compounds, 0.72% hits; AID 624352;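 active = inhibition of the luminescence signal of 40% or more relative to plate controls, in a single-dose primary screen at 18.75 µM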
LMP1 NFkB inh: Epstein-Barr LMP1 NF-kappaB reporter inhibition | LMP1-induced NF-kappaB luciferase reporter cells, luminescence | inhibition, % at 12.5 µM | 350,000 compounds, 0.69% hits; in the data active = inhibition above about 41%;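 note: 0% = neutral control wells and 100% = reference inhibitor control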
The depositor's hits bear a star; ? = inconclusive; / = no result shown. Most compounds without a hit are left out; they make up all but 2.9% or so of the library.

SMILES	CF NFkB block	Shn3 3UTR inh	KKLEB tox	Peg3 prom inh	HIF-2a inh	LMP1 NFkB inh
NC(=S)NN=C1c2cc(OCCN3CCOCC3)ccc2-c2ccc(OCCN3CCOCC3)cc21	-51	22	-38	107*	19	-5
CCCCCc1ccc(-c2ccc(/C=C/C(=O)O)cc2)nc1	14	21	-2	2	74*	43*
CCOC(=O)c1c(C)[nH]c(C(=O)NCC(c2ccco2)N2CCCCC2)c1C (centres undefined)	3	12	6	4	-4	-13
CCOC(=O)c1ccc(Nc2cc(C)nc(N3CCOCC3)n2)cc1	18	-4	-6	55*	11	-4
O=C(Nc1cc(F)cc(F)c1)c1ccc(NCCc2ccccc2)c([N+](=O)[O-])c1	0	-2	-5	19	19	11
CCOC(=O)c1ccc(N=Nc2c(C)[nH]n(-c3ccccc3)c2=O)cc1	-28	9	0	8	-23	8
C[C@]12CCC3C(CC[C@H]4CCCC[C@]34C)C1CC[C@@]2(O)CNCCO (some centres undefined)	12	12	3	91*	13	-3
COc1ccccc1N1CCN(C(=O)c2cccc(S(=O)(=O)N3c4ccccc4CC3C)c2)CC1 (centres undefined)	38	40	-7	78*	11	9
COc1ccc(NC(=O)CCS(=O)(=O)c2ccc(Cl)cc2)cc1	2	10	1	-18	7	1
COc1cc(/C=C2\CC/C(=C\c3cc(OC)c(OC)c(OC)c3)C2=O)cc(OC)c1OC	-30	24	-4	-11	20	4
[O-][N+]1=c2ccc(Nc3ccccc3)cc2=NC12CCCCC2	85*	-7	-45	104*	-17	36
Cc1ncc(CN2CCC(CO)(Cc3ccccc3)CC2)s1	-2	3	10	3	17	-4
COc1ccc(-n2nnnc2-c2cnc(N3CCCC3)nc2C(F)(F)F)cc1	4	87*	-10	34	31	28
CCc1ccc(OCC(=O)NC(NC(=S)Nc2ccc(Cl)cc2)C(Cl)(Cl)Cl)cc1 (centres undefined)	27	86*	-16	52*	15	2
C[C@@H]1CN([C@@H](C)CO)C(=O)c2cccc(NC(=O)Nc3ccc(F)cc3)c2O[C@@H]1CN(C)Cc1ccc(Oc2ccccc2)cc1	11	38	-14	38	-3	2
Cc1ccc(C(C(=O)NC2CCCC2)N(C(=O)CNC(=O)c2ccco2)c2ccccc2)o1 (centres undefined)	8	2	0	14	10	2
COc1cc(/C=N/Nc2nc(Nc3ccccc3)nc(-n3nc(C)cc3C)n2)cc(OC)c1OC	72*	54	0	32	-82	13
COc1ccc(C(C#N)=C2C=C(Cl)C(=NO)C=C2Cl)cc1	68*	-7	4	-15	-126	5
COc1ccc(/C=N\NC(=O)COc2ccccc2)c(C(=O)O)c1OC	-18	9	-6	9	-15	-49
O=C(CCCn1c(=S)[nH]c2ccccc2c1=O)N1CCN(c2cccc(Cl)c2)CC1	8	-4	-28	19	11	11
O=C1c2cc(F)ccc2-n2c1nc1ccccc1c2=O	83*	59	-27	8	-30	-1
CN(CCC#N)c1ccc(/C=C(\C#N)c2ccccn2)cc1	-19	-15	-52*	-46	-39	-16
CCN1CCN(c2ccc(NC(=O)CCc3c(C)nc4c(-c5ccccc5)c(C)nn4c3C)cc2)CC1	-6	2	-27	70*	23	-8
CCOC(=O)C(=Cc1ccc(Br)cc1)C(=O)OCC	52*	-10	-31	23	24	6
COC(=O)C1=CC(C(=O)c2cccs2)=NN(c2ccc(OC)cc2)C1C(=O)OC (centres undefined)	-13	5	-4	6	3	0
SMILES	CF NFkB block	Shn3 3UTR inh	KKLEB tox	Peg3 prom inh	HIF-2a inh	LMP1 NFkB inh
N=C1S/C(=C\c2ccc(-c3cccc(Cl)c3)o2)C(=O)N1c1nccs1	-59	?	12	104*	1	22
Cn1c(NCCN2CCCC2)nc2cc(-c3cccc(C(F)(F)F)c3)sc2c1=O	0	-5	2	58*	-76	/
CCC1CCCCN1CCCNC(=O)c1ccc(CS(=O)(=O)c2ccccc2C)o1 (centres undefined)	-13	10	1	-12	14	-1
Cc1cccc(-n2ncc3c2CCCC3NC(=O)c2ccc[n+]([O-])c2)c1C (centres undefined)	8	62	-6	2	6	6
COc1ccc(/C=C2\SC(=S)N(CCC(=O)NC3=NCCS3)C2=O)cc1OC	-2	24	-1	-4	54*	21
O=C(NC1CCOCC1)C1CCC(=O)N(Cc2cccc(C(F)(F)F)c2)C1 (centres undefined)	3	-7	6	-1	1	-4
COc1ccc(C=C2CCc3ccccc3C2=O)cc1	2	-26	-52*	-119	-195	/
CCCCNc1c(-c2ccc(SC(C)CC)c(OC)c2)nc2ccc(Cl)cn12 (centres undefined)	26	12	-6	-61	-152	5
O=C(NC1CC1)c1ccc2sc([C@H]3C[C@H](O)[C@@H](CO)O3)nc2c1	4	5	14	1	1	/
COc1ccc(C2=NS(=O)(=O)N(C)C(C(=O)NC3CCCCC3)=C2)cc1OC	-36	3	14	4	6	3
COc1ccccc1N(C(C)=O)C1=C(Cl)C(=O)c2ccccc2C1=O	51*	77	-44	100*	88*	?
COC(=O)c1cc(OC)c(OC)cc1NC(=O)c1csc(C)c1	-47	7	4	-1	-11	11
Cc1c(C(=O)C(=O)N2c3ccccc3CC2C)c2ccccc2n1C (centres undefined)	3	22	-11	34	17	-17
CC(C)CNC(=O)COC(=O)C1c2ccccc2Oc2ccccc21	7	4	-8	-3	20	66*
Cc1cc(C(=O)CSc2nc(N)cc(=O)[nH]2)c(C)n1CC1CCCO1 (centres undefined)	-8	38	1	4	-5	5
CC(=O)Oc1ccccc1/C=C/c1nc2ccccc2c(=O)o1	-4	6	0	24	33	45*
C[C@H](NC(=O)c1[nH]cnc1C(=O)Nc1ccc(CNC(=O)OC(C)(C)C)cc1)C(=O)OCc1ccccc1	1	35	20	97*	3	-1
CCn1c2ccccc2c2cc(N=C3SC(CC(=O)Nc4ccccc4OC)C(=O)N3C)ccc21 (centres undefined)	6	0	-4	11	13	-4
CCCc1sc(N/N=C/c2ccccn2)nc1-c1ccc(Br)cc1	24	84	-23	-52	-176	59*
